Records with an inconclusive call do not appear. The source made the active and inactive calls. Calls come from the whole dose curve; as a rule, active = well fitted activation curve with a large enough effect in the repeat runs; inconclusive = weak or mixed curves; inactive = no such curve, though single readings can be large or run the other way.
Assay: qHTS assay for small molecules that induce genotoxicity in human embryonic kidney cells expressing luciferase-tagged ATAD5 (AID 651632); note: nearly all actives have a fitted effect of over 15% in size
Conditions: HEK293T ATAD5-luciferase induction, 16 h; series mostly up to 83.3 µM
Text: U.S. Tox21 Program National Center for Advancing Translational Sciences [NCATS] NIH Chemical Genomics Center [NCGC] U.S. Environmental Protection Agency [EPA] National Institutes of Environmental Health Sciences [NIEHS] National Toxicology Program [NTP] U.S. Food and Drug Administration [FDA] Tox21 Assay Overview: As cancer cells divide rapidly and during every cell division they need to duplicate their genome by DNA replication. The failure to do so results in the cancer cell death. Based on this concept, many chemotherapeutic agents were developed but have limitations such as low efficacy and severe side effects etc. A new cell based assay was developed to find the compounds that effectively block DNA replication either by directly damaging DNA or by inhibiting other cellular mechanisms. Enhanced Level of Genome Instability Gene 1 (ELG1; human ATAD5) protein levels increase in response to various types of DNA damage. Using a luciferase reporter-gene tagged with ATAD5, a cell-based assay [developed by Kyungjae Myung, NHGRI, NIH] was used to measure the induction of ATAD5 in human embryonic kidney cells (HEK293T). So, increase in luciferase activity can be used to identify the compounds that cause genetic stress.
Tox21 Assay Protocol Summary: For genotoxicity screening, 2,000 cells in 5 uL/well were dispensed into white, solid-bottom 1536-well plates using a Multidrop Combi (Thermo Scientific) dispenser. Following transfer of 23 nL compound or DMSO vehicle by a pin tool, the plates were incubated 16 hr at 37C and 5% CO2. 5 ul Amplite (AAT Bioquest, Inc.) was then added to each plate and following 30 min incubation at room temperature, luciferase activity was quantified on a ViewLux CCD-based plate reader.
% is set by controls: 0 for no effect and ±100 for the full control effect.

Structure (SMILES) | outcome | activation
CCN(CCO)CCO | inactive | –
O=C(O)C(Br)(Br)Br | inactive | –
CC#Cc1cc(C)nc(Nc2ccccc2)n1 | inactive | –
O=C1CCCCC1Cl (stereo not given) | inactive | –
CCC1(CC)C(=O)C=CNC1=O | inactive | –
CCN(CC)CCOC(=O)C(O)(c1ccccc1)c1ccccc1 | inactive | –
ClC1=C(Cl)C2(Cl)C(CBr)CC1(Cl)C2(Cl)Cl (stereo not given) | inactive | –
NC(=O)OCCCc1ccccc1 | inactive | –
CC(C)(C)C(=O)C(Cl)Cl | inactive | –
Brc1c(Br)c(Br)c(Br)c(Br)c1Br | – | 2.71% [at 8.08 µM] (inactive)
N=C(N)[Se] | inactive | –
CCOC1Oc2ccc(OS(C)(=O)=O)cc2C1(C)C (stereo not given) | inactive | –
O=C1CC(=O)NC(=O)N1 | inactive | –
O=C(NC(=O)c1c(F)cccc1F)Nc1cc(Cl)c(F)c(Cl)c1F | inactive | –
BrCc1ccc(Br)cc1 | inactive | –
CN(CCO)CCO | inactive | –
NC(=O)CS(=O)C(c1ccccc1)c1ccccc1 (stereo not given) | inactive | –
C(COCC1CO1)OCC1CO1 (stereo not given) | inactive | –
CCC(C)(C#N)N=NC(C)(C#N)CC (stereo not given) | inactive | –
CCC1(c2ccccc2)C(=O)N(COC)C(=O)N(COC)C1=O | inactive | –

Structure (SMILES) | outcome | activation
OCC(Cl)CCl (stereo not given) | inactive | –
Clc1ccc(C(Cl)(Cl)Cl)cn1 | inactive | –
CS(=O)(=O)c1ccc(C(=O)C2C(=O)CCCC2=O)c(Cl)c1COCC(F)(F)F | inactive | –
CCN[C@@H](C)Cc1ccccc1 | inactive | –
CC(C)[N+](C)(CCC(C(N)=O)(c1ccccc1)c1ccccc1)C(C)C | inactive | –
CCOP(=S)(OCC)Oc1ccc(Cl)cc1Cl | inactive | –
O=C(Cl)C(Cl)Cl | inactive | –
C[C@H]1CCCC(=O)CCC/C=C/c2cc(O)cc(O)c2C(=O)O1 | inactive | –
O=C(O)CBr | inactive | –
CC(C)(C)c1cc(O)ccc1O | inactive | –
O=C(Cl)C(Cl)(Cl)Cl | inactive | –
CCC(=O)c1ccc(Cl)cc1 | inactive | –
Nc1c(Cl)c(F)nc(OCC(=O)O)c1Cl | inactive | –
O=C/C=C/c1ccco1 | inactive | –
COc1cc(CCN)cc(OC)c1OC | inactive | –
C#CC(C)(C)O | inactive | –
C=CC1(C)OC(=O)N(c2cc(Cl)cc(Cl)c2)C1=O (stereo not given) | inactive | –
CC(C)(C1CCC(O)CC1)C1CCC(O)CC1 (stereo not given) | inactive | –
CC(Cl)(Cl)Cl | inactive | –
C=CCc1cc(OC)c2c(c1)OCO2 | inactive | –

Source: PubChem BioAssay (Tox21)
